{
  "source": "PubChem BioAssay (NCATS)",
  "data": [
    {"experiment": "qHTS profiling of the MIPE4 collection as inhibitors of Plasmodium falciparum (DD2) proliferation (Rep 2) (AID 743346)", "settings": "P. falciparum Dd2 in erythrocytes, SYBR Green DNA, 72 h; at 28.5 µM unless noted", "excerpt": "Plasmodium falciparum is a virulent malarial parasite that kills 1-2 million people worldwide each year. Transmitted by mosquitoes, the sporozoite form of the parasite enters the blood stream to infect hepatocytes, where they become merozoites that infect red blood cells (erythrocytes). Within erythrocytes, merozoites begin a […] cycle of growth and division, after which the parasite is released to infect new red blood cells. Gametocytes, which form within erythrocytes as well, circulate in the bloodstream and are ingested by the mosquito, thereby completing the life cycle. To profile malarial isolates for differential chemical responses and to identify inhibitors of malarial growth, an assay that measures P. falciparum growth and replication within erythrocytes was employed. This assay uses a DNA binding fluorescent dye (SYBR Green) to detect parasite DNA following cell lysis. Because mature erythrocytes lack DNA, only Plasmodium-derived DNA is detected.\nThe SYBR Green viability assay was adapted from a method described previously (Plouffe et al., 2008). For screening 3 ul culture medium was dispensed into 1536 well black clear bottom plates (Aurora Biotechnologies) using a Multidrop Combi (Thermo Fisher Scientific Inc.), 23 nL compounds in DMSO were added by a pin tool (Kalypsys), and 5 ul of erythrocytes infected with P. falciparum (0.3% parasitemia, 2.5% hematocrit final concentration) were added. The plates were incubated at 37 C in a humidified incubator in 5% CO2 for 72 h, and 2 ul lysis buffer (20 mM Tris HCl, 10 mM EDTA, 0.16% saponin, 1.6% triton X, 10X SYBR Green I supplied as 10,000X […] by Invitrogen) was added to each well. The plates were mixed for 25 sec with gentle shaking and incubated overnight at room temperature in the dark. The following morning, fluorescence intensity at 485(14) nm excitation and 535(25) nm emission wavelengths was measured on an EnVision (Perkin Elmer) plate reader. Plate reads were normalized relative to the control inhibitor (0.29 uM artemisinin) and vehicle (DMSO) wells present on each plate and then corrected by an algorithm using vehicle-only control plates at the beginning and end of the compound plate stack.", "values": [
      {"compound": "COc1cc(O)c2c(c1)C(=O)c1cc(C)cc(O)c1C2=O", "parasite growth, % of control (lower = inhibition)": "84.4% [at 9.64 µM]"},
      {"compound": "O=C1Nc2ccc(Cl)cc2C(C#CC2CC2)(C(F)(F)F)O1", "note": "(stereo not given)", "parasite growth, % of control (lower = inhibition)": "57.2%"},
      {"compound": "CCCCCNC(=O)N1CCC(CN(Cc2ccc(Cl)cc2)Cc2ccc([N+](=O)[O-])s2)C1", "note": "(stereo not given)", "parasite growth, % of control (lower = inhibition)": "30.3%"},
      {"compound": "Nc1ncnc2ccccc12", "parasite growth, % of control (lower = inhibition)": "82.3%"},
      {"compound": "CO[C@H]1C=CO[C@@]2(C)Oc3c(C)c(O)c4c(O)c(c5c(c4c3C2=O)NC2(CCN(CC(C)C)CC2)N=5)=NC(=O)C(C)=CC=C[C@H](C)[C@H](O)[C@@H](C)[C@@H](O)[C@@H](C)[C@H](OC(C)=O)[C@H]1C", "parasite growth, % of control (lower = inhibition)": "12.8%"},
      {"compound": "Cc1cc(OCCCc2c(C(=O)O)n(Cc3cccnc3)c3c(-c4c(COc5ccc(N6CCN([S+](C)(=O)[O-])CC6)cc5)nn(C)c4C)cccc23)cc(C)c1Cl", "parasite growth, % of control (lower = inhibition)": "16%"},
      {"compound": "CC1(C)CCC(CN2CCN(c3ccc(C(=O)NS(=O)(=O)c4ccc(NCC5CCOCC5)c([N+](=O)[O-])c4)c(Oc4cnc5[nH]ccc5c4)c3)CC2)=C(c2ccc(Cl)cc2)C1", "parasite growth, % of control (lower = inhibition)": "24.1%"},
      {"compound": "CC1(C)S[C@H]2[C@H](NC(=O)[C@@H](N)c3ccc(O)cc3)C(=O)N2[C@@H]1C(=O)O", "parasite growth, % of control (lower = inhibition)": "8.21%"},
      {"compound": "CC(C)(C)COc1ccc(-n2cc(C(=O)O)cn2)cc1C#N", "parasite growth, % of control (lower = inhibition)": "76.9%"},
      {"compound": "NC(=O)c1cccc2[nH]c(-c3ccc([C@H]4CCCN4)cc3F)nc12", "parasite growth, % of control (lower = inhibition)": "8.83%"},
      {"compound": "CCc1ccc(OCc2ccccc2C(=O)Nc2ccc3nc(C)cc(N)c3c2)cc1", "parasite growth, % of control (lower = inhibition)": "24.8%"},
      {"compound": "COc1cccc([C@@H](C)NCCCc2ccccc2Cl)c1", "parasite growth, % of control (lower = inhibition)": "13.3%"},
      {"compound": "CC1(C)CCC2=C(O1)c1ccccc1C(=O)C2=O", "parasite growth, % of control (lower = inhibition)": "21.7%"},
      {"compound": "CC(C)(C)OC(=O)N[C@H]1CCCCCC=C[C@@H]2C[C@@]2(C(=O)NS(=O)(=O)C2CC2)NC(=O)[C@@H]2C[C@@H](OC(=O)N3Cc4cccc(F)c4C3)CN2C1=O", "parasite growth, % of control (lower = inhibition)": "10.1%"},
      {"compound": "CC(C)C(C)C=CC(C)C1CCC2C3=CC=C4CC(O)CCC4(C)C3CCC21C", "note": "(stereo not given)", "parasite growth, % of control (lower = inhibition)": "92.8%"},
      {"compound": "NC1=N[C@@]2(c3cc(NC(=O)c4ccc(F)cn4)ccc3F)COC[C@@H]2CS1", "parasite growth, % of control (lower = inhibition)": "26.1%"},
      {"compound": "O=C1C(Cl)=C(NCCN2CCOCC2)C(=O)c2ncccc21", "parasite growth, % of control (lower = inhibition)": "16%"},
      {"compound": "Cc1cnc(C(=O)O)c[n+]1[O-]", "parasite growth, % of control (lower = inhibition)": "108%"},
      {"compound": "COCCCCC(=NOCCN)c1ccc(C(F)(F)F)cc1", "parasite growth, % of control (lower = inhibition)": "49%"},
      {"compound": "CC(C)C[C@H](CC(=O)O)C(=O)N[C@@H](Cc1c[nH]c2ccccc12)C(=O)N[C@@H](C)c1ccccc1", "parasite growth, % of control (lower = inhibition)": "57.5%"},
      {"compound": "Cn1cc(C=C2C(=O)Nc3cccnc32)c2ccccc21", "parasite growth, % of control (lower = inhibition)": "53%"},
      {"compound": "CC(C)(C)c1cc(C(=O)O)c(NC(=O)Nc2ccc3[nH]ncc3c2)s1", "parasite growth, % of control (lower = inhibition)": "81.5%"},
      {"compound": "COc1cc(N2CCC(N3CCN(C)CC3)CC2)ccc1Nc1ncnc(Nc2ccccc2S(=O)(=O)C(C)C)n1", "parasite growth, % of control (lower = inhibition)": "8.07%"},
      {"compound": "CN(C)Cc1cccc(N=C(c2ccccc2)c2c(O)[nH]c3cc(C(=O)N(C)C)ccc23)c1", "parasite growth, % of control (lower = inhibition)": "12.9%"},
      {"compound": "CCNc1cc(NC2CCC(O)CC2)nc(Nc2ccc3c(ccn3Cc3ccccc3)c2)n1", "note": "(stereo not given)", "parasite growth, % of control (lower = inhibition)": "15.2%"},
      {"compound": "O=c1cc(N2CCOCC2)oc2c(-c3cccc4c3sc3ccccc34)cccc12", "parasite growth, % of control (lower = inhibition)": "25.8%"},
      {"compound": "CC(C)(C(=O)NCC(F)(F)C(F)(F)F)C(=O)N[C@@H]1C(=O)Nc2ccccc2-c2ccccc21", "parasite growth, % of control (lower = inhibition)": "11.3%"},
      {"compound": "COCCOc1nc(-c2ccc(Cl)c(Cl)c2)n(-c2ccc(NC(=O)CCl)cc2)n1", "parasite growth, % of control (lower = inhibition)": "31.7%"},
      {"compound": "COc1ncc(-c2ccc3nccc(-c4ccnnc4)c3c2)cc1NS(=O)(=O)c1ccc(F)cc1F", "parasite growth, % of control (lower = inhibition)": "6.02%"},
      {"compound": "N[C@H](CSC(c1ccccc1)(c1ccccc1)c1ccccc1)C(=O)O", "parasite growth, % of control (lower = inhibition)": "16.2%"},
      {"compound": "Cc1[nH]c(C=C2C(=O)Nc3ccc(S(=O)(=O)Cc4c(Cl)cccc4Cl)cc32)c(C)c1C(=O)N1CCC[C@H]1CN1CCCC1", "parasite growth, % of control (lower = inhibition)": "12%"},
      {"compound": "O=C(O)CCC1CCC(c2cc(F)ccc2F)(S(=O)(=O)c2ccc(Cl)cc2)CC1", "note": "(stereo not given)", "parasite growth, % of control (lower = inhibition)": "51.1%"},
      {"compound": "NC[C@@H]1O[C@@H](O[C@H]2[C@@H](O)[C@H](O[C@@H]3[C@@H](O)[C@@H](N)C[C@H](N)[C@H]3O[C@H]3O[C@H](CN)[C@@H](O)[C@@H](O)[C@H]3N)O[C@H]2CO)[C@H](N)[C@@H](O)[C@@H]1O", "parasite growth, % of control (lower = inhibition)": "90%"},
      {"compound": "O=C(NC1CCOCC1)c1ccc(-c2cc(-c3cn[nH]c3-c3ccccn3)ccn2)cc1", "parasite growth, % of control (lower = inhibition)": "40.9%"},
      {"compound": "O=c1cc(-c2ccccc2)oc2cc(O)c(O)c(O)c12", "parasite growth, % of control (lower = inhibition)": "28.3%"},
      {"compound": "O=C1NC(=O)C(=Cc2cccc(C(F)(F)F)c2)S1", "parasite growth, % of control (lower = inhibition)": "76.4%"},
      {"compound": "Clc1ccc(-c2nc3sccn3c2C=NOCc2ccc(Cl)c(Cl)c2)cc1", "parasite growth, % of control (lower = inhibition)": "122%"},
      {"compound": "COC(=O)N[C@H](C(=O)N1CCC[C@@H]1c1ncc(-c2ccc(-c3ccc(-c4cnc([C@@H]5CCCN5C(=O)[C@@H](NC(=O)OC)C(C)C)[nH]4)cc3)cc2)[nH]1)C(C)C", "parasite growth, % of control (lower = inhibition)": "24.9%"},
      {"compound": "O=C(O)c1c(Cl)c(Cl)c(Cl)c(Cl)c1-c1c2cc(I)c(=O)c(I)c-2oc2c(I)c(O)c(I)cc12", "parasite growth, % of control (lower = inhibition)": "80.2%"},
      {"compound": "COc1cc(NC(=O)c2ccc(-c3ccc(Cl)cc3)o2)cc(OC)c1", "parasite growth, % of control (lower = inhibition)": "99.4%"}
    ]}
  ]
}
